Measured values published in the supplement of paper PMC11006884.
Targets with a hit are over-represented here; the source holds about 6,500 in all. About 2% of all pairs of compound and target were hits. Values without a mark were called inactive.

Compound: COC(=O)C#Cc1ccccc1 [methyl 3-phenylpropiolate]
Experiment: log2 ratio of iodoacetamide-alkyne labeling of the cysteine site, DMSO over compound (competition); higher = stronger covalent engagement of the cysteine by the compound, active = 1 or more
Conditions: 500 µM; treatment time 1 h; system: HEK293T cell lysate
In short: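 Electrophile (500 µM) or vehicle was added to HEK293T lysate (2 mg/mL) for 1 h at ambient temperature before iodoacetamide alkyne labelling (1 h) and click coupling to sCIP-TMT reagents. After pooling, overnight trypsin digestion at 37 °C, streptavidin enrichment and acid elution, peptides were measured by Orbitrap Eclipse LC-MS/MS with FAIMS and quantified in FragPipe. Each cysteine's log2 competition ratio compares mean control-channel with mean compound-channel reporter intensity, control over compound. Data came from duplicate channels across three replicates, excluding cysteines quantified in only one replicate.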

UniProt Q96KQ7, sequence (Q96KQ7 whole entry, looked up): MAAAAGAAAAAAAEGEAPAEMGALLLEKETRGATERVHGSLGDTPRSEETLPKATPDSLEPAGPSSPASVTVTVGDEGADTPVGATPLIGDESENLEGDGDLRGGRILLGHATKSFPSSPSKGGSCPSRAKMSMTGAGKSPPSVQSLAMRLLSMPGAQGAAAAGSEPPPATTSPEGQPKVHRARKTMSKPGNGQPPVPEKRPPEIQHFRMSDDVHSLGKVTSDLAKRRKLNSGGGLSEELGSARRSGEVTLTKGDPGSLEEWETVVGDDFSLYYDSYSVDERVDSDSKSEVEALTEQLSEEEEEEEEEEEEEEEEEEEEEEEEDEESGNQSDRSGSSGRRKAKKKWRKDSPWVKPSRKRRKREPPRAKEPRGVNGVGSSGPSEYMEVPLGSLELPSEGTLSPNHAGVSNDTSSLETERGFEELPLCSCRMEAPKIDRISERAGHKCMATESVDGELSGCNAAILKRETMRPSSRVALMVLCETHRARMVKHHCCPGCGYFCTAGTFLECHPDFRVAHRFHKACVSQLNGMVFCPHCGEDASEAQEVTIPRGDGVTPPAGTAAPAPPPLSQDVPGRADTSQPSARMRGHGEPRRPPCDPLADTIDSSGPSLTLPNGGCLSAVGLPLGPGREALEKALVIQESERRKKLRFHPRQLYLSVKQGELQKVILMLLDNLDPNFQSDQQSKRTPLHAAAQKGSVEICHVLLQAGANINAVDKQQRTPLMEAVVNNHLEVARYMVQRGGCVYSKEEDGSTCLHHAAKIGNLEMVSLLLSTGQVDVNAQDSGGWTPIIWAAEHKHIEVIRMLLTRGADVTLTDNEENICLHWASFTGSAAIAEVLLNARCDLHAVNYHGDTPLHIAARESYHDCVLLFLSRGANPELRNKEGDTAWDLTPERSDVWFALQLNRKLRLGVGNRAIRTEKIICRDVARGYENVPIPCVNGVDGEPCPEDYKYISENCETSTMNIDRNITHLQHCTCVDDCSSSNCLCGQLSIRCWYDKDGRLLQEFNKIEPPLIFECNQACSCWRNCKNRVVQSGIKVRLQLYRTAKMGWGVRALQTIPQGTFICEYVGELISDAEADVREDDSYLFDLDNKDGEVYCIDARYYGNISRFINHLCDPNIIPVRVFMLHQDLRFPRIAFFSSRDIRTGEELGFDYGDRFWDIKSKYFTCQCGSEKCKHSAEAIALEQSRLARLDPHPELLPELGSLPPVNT
UniProt Q96R06, sequence (Q96R06 whole entry, looked up): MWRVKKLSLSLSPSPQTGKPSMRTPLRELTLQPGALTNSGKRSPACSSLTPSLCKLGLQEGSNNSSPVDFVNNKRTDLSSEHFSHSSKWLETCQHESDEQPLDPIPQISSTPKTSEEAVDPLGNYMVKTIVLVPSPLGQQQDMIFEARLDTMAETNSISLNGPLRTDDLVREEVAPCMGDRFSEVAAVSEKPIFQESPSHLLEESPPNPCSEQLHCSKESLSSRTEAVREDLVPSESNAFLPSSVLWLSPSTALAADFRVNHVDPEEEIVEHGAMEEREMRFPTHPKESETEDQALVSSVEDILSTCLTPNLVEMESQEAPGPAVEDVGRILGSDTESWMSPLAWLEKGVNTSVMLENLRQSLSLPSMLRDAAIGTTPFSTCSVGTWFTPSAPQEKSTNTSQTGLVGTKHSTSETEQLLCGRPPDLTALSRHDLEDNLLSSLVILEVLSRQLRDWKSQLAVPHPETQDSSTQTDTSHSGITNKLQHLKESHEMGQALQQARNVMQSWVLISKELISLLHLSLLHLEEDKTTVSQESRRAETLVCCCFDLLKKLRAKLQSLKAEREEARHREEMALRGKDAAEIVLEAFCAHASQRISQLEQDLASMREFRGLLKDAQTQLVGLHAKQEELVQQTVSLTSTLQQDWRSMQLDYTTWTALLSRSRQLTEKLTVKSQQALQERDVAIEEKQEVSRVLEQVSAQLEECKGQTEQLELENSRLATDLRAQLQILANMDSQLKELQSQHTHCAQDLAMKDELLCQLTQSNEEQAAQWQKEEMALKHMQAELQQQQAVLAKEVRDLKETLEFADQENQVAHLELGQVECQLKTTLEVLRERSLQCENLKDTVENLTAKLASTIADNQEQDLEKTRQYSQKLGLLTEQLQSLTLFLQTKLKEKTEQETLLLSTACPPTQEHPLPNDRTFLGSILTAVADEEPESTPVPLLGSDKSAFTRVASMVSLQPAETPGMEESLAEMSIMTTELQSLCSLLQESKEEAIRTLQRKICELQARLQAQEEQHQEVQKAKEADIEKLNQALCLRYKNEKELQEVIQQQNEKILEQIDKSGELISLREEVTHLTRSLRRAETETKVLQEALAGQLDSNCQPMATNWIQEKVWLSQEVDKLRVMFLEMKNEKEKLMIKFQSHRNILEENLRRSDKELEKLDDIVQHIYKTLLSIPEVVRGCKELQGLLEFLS
UniProt Q96GX5, sequence (Q96GX5 whole entry): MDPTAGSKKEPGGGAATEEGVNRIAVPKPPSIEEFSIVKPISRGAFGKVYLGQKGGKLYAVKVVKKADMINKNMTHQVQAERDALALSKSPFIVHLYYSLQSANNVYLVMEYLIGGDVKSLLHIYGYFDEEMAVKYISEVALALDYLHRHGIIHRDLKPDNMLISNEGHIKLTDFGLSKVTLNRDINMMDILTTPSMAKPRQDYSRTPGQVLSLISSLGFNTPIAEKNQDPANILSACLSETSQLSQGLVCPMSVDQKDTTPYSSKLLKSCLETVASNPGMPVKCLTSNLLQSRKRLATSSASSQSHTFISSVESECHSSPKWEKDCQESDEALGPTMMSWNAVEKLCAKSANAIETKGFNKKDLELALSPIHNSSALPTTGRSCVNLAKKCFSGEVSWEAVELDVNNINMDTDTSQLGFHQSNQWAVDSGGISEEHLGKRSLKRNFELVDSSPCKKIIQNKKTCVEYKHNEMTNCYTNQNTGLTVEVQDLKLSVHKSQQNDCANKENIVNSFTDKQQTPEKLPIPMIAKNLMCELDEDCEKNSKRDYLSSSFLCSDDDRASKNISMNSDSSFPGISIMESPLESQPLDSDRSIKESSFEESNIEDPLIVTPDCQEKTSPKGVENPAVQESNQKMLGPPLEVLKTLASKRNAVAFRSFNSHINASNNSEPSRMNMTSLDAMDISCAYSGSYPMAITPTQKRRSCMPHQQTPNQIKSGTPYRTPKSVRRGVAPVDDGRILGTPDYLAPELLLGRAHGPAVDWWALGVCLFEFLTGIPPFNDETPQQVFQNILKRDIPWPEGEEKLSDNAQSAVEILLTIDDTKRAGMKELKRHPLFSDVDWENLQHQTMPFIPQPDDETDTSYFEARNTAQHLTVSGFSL
UniProt Q8TD19, sequence (Q8TD19 whole entry, looked up): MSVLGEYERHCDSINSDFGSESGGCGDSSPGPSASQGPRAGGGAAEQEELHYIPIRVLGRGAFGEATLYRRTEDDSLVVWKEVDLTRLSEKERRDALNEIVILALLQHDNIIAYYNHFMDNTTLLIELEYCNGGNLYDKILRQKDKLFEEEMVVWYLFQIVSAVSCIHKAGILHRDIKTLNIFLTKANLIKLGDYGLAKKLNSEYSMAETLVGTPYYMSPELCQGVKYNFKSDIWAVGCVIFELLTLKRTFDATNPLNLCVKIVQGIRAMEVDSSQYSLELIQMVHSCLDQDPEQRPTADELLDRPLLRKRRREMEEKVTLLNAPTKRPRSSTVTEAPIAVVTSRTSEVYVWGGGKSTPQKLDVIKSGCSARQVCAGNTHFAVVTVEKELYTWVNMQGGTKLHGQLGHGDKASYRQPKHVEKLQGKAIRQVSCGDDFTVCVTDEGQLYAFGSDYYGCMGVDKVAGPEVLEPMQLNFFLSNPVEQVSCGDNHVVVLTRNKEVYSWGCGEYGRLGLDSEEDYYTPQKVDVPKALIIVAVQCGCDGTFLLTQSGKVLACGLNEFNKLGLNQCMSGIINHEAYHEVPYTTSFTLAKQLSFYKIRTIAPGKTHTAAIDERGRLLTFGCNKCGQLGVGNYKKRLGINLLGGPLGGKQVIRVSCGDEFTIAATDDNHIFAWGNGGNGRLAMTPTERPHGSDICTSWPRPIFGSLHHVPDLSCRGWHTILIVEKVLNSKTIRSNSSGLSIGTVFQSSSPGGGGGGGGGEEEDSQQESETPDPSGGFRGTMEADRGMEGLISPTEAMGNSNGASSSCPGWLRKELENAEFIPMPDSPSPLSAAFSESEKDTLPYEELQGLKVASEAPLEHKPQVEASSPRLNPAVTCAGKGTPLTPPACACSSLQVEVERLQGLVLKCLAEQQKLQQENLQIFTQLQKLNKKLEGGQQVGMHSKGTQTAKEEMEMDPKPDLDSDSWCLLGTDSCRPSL
UniProt Q96HN2, sequence (Q96HN2 whole entry): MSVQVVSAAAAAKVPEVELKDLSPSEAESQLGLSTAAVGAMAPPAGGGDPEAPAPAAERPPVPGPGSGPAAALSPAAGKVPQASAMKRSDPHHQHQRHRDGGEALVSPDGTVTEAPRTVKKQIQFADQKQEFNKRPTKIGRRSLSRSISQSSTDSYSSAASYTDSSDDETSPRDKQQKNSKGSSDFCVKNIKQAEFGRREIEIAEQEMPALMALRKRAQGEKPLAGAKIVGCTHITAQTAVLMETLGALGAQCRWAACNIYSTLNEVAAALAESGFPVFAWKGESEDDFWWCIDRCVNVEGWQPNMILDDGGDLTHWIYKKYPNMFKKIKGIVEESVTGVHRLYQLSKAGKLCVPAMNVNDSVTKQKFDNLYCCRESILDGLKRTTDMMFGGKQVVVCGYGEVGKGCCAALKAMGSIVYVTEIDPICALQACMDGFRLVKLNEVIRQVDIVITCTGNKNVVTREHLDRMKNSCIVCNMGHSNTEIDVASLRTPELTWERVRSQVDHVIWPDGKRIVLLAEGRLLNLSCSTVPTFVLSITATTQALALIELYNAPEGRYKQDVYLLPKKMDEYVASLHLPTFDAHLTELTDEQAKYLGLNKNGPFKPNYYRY
UniProt Q99497, sequence (Q99497 whole entry, looked up): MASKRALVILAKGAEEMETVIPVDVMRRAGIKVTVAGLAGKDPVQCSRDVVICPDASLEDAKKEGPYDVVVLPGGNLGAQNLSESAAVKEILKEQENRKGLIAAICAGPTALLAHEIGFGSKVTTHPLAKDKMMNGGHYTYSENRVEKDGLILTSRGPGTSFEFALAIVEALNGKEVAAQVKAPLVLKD

Target | log2 ratio of iodoacetamide-alkyne labeling
FAF2 C194 (UniProt Q96CS3) | 0.689
NEK9 C11 (UniProt Q8TD19) | 1.21 (active)
MASTL C285 (UniProt Q96GX5) | 1.02 (active)
AHCYL2 C353 (UniProt Q96HN2) | 1.13 (active)
EHMT2 C617 (UniProt Q96KQ7) | 0.759
SPAG5 C1035 (UniProt Q96R06) | 0.251
ISCA2 C146 (UniProt Q86U28) | 1.59 (active)
AHCTF1 C521 (UniProt Q8WYP5) | 1.16 (active)
SLFN11 C6 (UniProt Q7Z7L1) | 0.329
THOC6 C314 (UniProt Q86W42) | 0.0566
PARK7 C53 (UniProt Q99497) | -0.0888
NIPBL C1876 (UniProt Q6KC79) | 0.17
KTN1 C1105 (UniProt Q86UP2) | 0.28
